The source made the active and inactive calls. The calls were made as follows: active = hit-call score of the fitted dose curve at least 0.9, where 1 is the maximum; inactive = score below 0.9.

The target in assay [1] is Transcription factor E2F1 (Homo sapiens) (UniProt Q01094). Kind of assay: ATG_E2F_CIS: Attagene CIS-FACTORIAL HepG2 Assay for human E2F Transcription Factor 1 (AID 2282935). The conditions noted are these: HepG2 Attagene cis-reporter, E2F reporter RNA transcripts; actives raise or lower the signal. The gist of the method:
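First, HepG2 cells were transfected with reporter transcription units. Next, they were dosed for 24 h. Then RNA was isolated, converted to cDNA, PCR-amplified, FAM-labeled, HpaI-digested and analyzed by capillary electrophoresis.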

Assay [2] in a line: ATG_E_Box_CIS: Attagene CIS-FACTORIAL HepG2 Assay for human Enhancer Box (E-box) (AID 2282936). The note with it: HepG2 E-box cis-reporter transcription, actives raise or lower the signal. The gist of the method: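 Endogenous transcription factor activity was sensed in human HepG2 liver cells through transfected cis-promoter reporter units. After 24 h of dosing, total RNA was reverse-transcribed and reporter cDNA resolved by capillary electrophoresis.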

Assay [3] can be described thus: ATG_EGR_CIS: Attagene CIS-FACTORIAL HepG2 Assay for human Early Growth Response 1 (EGR1) (AID 2282938). The note with it: HepG2 Attagene CIS-FACTORIAL EGR reporter mRNA; actives raise or lower the signal. The gist of the method: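 Read-out: fluorescent reporter-mRNA fragments resolved by capillary electrophoresis after RT-PCR, 24 h post-dose in transiently transfected HepG2. Endogenous transcription-factor activity reported via cis-element-regulated reporter units; gain or loss fitted relative to DMSO.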

The nature of assay [4]: ATG_M_19_CIS: Attagene CIS-FACTORIAL HepG2 Assay for M19 Transcription Factor (Internal Marker) (AID 2282939). The conditions noted are these: HepG2 Attagene CIS-FACTORIAL M19 internal marker reporter; actives raise or lower the signal. In short, it runs like this:
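HepG2 cells transiently transfected with cis-regulated multiple reporter transcription units were dosed for 24 h; reporter mRNA was quantified by RT-PCR, 6-FAM primer-extension labelling, HpaI digestion and capillary electrophoresis, with bidirectional fitting against DMSO baseline.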

A short description of assay [5]: ATG_ERE_CIS: Attagene CIS-FACTORIAL HepG2 Assay for Estrogen Response Element (ERE) (AID 2282940). The note with it: HepG2 ERE cis-reporter, Attagene RNA transcript; actives raise or lower the signal. In short, it runs like this:
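HepG2 cells transiently transfected with cis-promoter-driven multiplexed reporter transcription units report endogenous TF activity. After 24 h compound exposure, reporter mRNA is quantified by RT-PCR with capillary electrophoresis fluorescence; bidirectional fitting versus DMSO baseline.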

Assay [6] can be described thus: ATG_Ets_CIS: Attagene CIS-FACTORIAL HepG2 Assay for human Erythroblast Transformation Specific (ETS) (AID 2282941). The note with it: HepG2 ETS cis-reporter transcription, actives raise or lower the signal. The gist of the method: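 Cis-regulated reporter mRNA induction in HepG2 (transient transfection), 24 h exposure, RT-PCR plus capillary electrophoresis detection; DMSO serves as negative control and baseline.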

Assay [7] deals with Hepatocyte nuclear factor 3-beta (Homo sapiens) (UniProt Q9Y261). The assay is described as follows: ATG_FoxA2_CIS: Attagene CIS-FACTORIAL HepG2 Assay for human Forkhead box A2 (FOXA2) (AID 2282942). The conditions noted are these: HepG2 cis-reporter transcription factor activity, 24 h; actives raise or lower the signal. In short, it runs like this:
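Readout: fluorescent reporter transcripts resolved by capillary electrophoresis after RT-PCR. Transiently transfected HepG2, 24 h compound exposure, endogenous TF activity at cis promoter elements. Gain or loss of signal fitted relative to DMSO.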

A short description of assay [8]: ATG_FoxO_CIS: Attagene CIS-FACTORIAL HepG2 Assay for human Forkhead box O (FoxO) (AID 2282943). The conditions noted are these: HepG2 Attagene cis-reporter, FoxO element, mRNA; actives raise or lower the signal. The gist of the method:
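Values reflect reporter mRNA induction or loss in HepG2 cells 24 h post-dosing, fitted bidirectionally with DMSO as negative control and baseline. Detection used RT-PCR and fluorescence capillary electrophoresis.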

A short description of assay [9]: ATG_GATA_CIS: Attagene CIS-FACTORIAL HepG2 Assay for human GATA Binding Protein (AID 2282944). The conditions noted are these: HepG2 GATA cis-element reporter, Attagene multiplex mRNA; actives raise or lower the signal. The gist of the method: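 HepG2 cells transiently transfected with multiplexed cis-element reporter units reflecting endogenous transcription factor activity; reporter mRNA measured after 24 h dosing by RT-PCR, 6-FAM labeling, HpaI digestion and capillary electrophoresis. Bidirectional fitting versus DMSO baseline.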

A short description of assay [10]: ATG_GLI_CIS: Attagene CIS-FACTORIAL HepG2 Assay for human Zinc Finger Protein GLI1 (AID 2282945). The conditions noted are these: HepG2, Attagene cis-factorial reporter mRNA, GLI element; actives raise or lower the signal. The gist of the method:
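HepG2 cells transiently transfected with cis-promoter multiplexed reporter units report endogenous transcription factor activity. After 24 h chemical exposure, reporter mRNA was quantified by RT-PCR, 6-FAM labelling, HpaI digestion and capillary electrophoresis, with bidirectional fitting against DMSO.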

Assay [11] has as its target Bile acid receptor (Homo sapiens) (UniProt Q96RI1). Kind of assay: ATG_IR1_CIS: Attagene CIS-FACTORIAL HepG2 Assay for human Nuclear Receptor Subfamily 1 Group H Member 4 (NR1H4), IR1 submotif (AID 2282946). The note with it: IR1 reporter transcription, actives raise or lower the signal. In short, it runs like this:
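Readout: reporter transcript levels by RT-PCR with fluorescent capillary electrophoresis, from HepG2 cells transiently transfected with multiplexed cis-regulated reporters and dosed 24 h. Gain- or loss-of-signal fitted versus DMSO negative control.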

The nature of assay [12]: ATG_GRE_CIS: Attagene CIS-FACTORIAL HepG2 Assay for human Glucocorticoid Response Elements (GRE) (AID 2282947). The conditions noted are these: HepG2 GRE cis-reporter, Attagene multiplex mRNA; actives raise or lower the signal. In short, it runs like this: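 Cells (HepG2) bearing transfected cis-promoter reporter transcription units were treated with chemical for 24 hours. Reporter mRNA was measured via RT-PCR with capillary electrophoresis, and activity was fitted in both directions relative to DMSO.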

Assay [13] in a line: ATG_ISRE_CIS: Attagene CIS-FACTORIAL HepG2 Assay for human Interferon Regulatory Factor 1 (IRF1) binding to an Interferon-Stimulated Response Element (ISRE) (AID 2282948). The note with it: HepG2 ISRE cis-reporter (Attagene), mRNA transcription readout; actives raise or lower the signal. In short, it runs like this: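 Multiplexed mRNA reporter readout in human liver HepG2 cells: cis-element-driven reporters transfected, compound added for 24 h, transcripts amplified, fluorescently labelled and sized by capillary electrophoresis; curve fitting bidirectional against DMSO.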

Assay [14] in a line: ATG_M_32_CIS: Attagene CIS-FACTORIAL HepG2 Assay for M32 Transcription Factor (Internal Marker) (AID 2282949).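 Also: background control marker of the multiplexed CIS panel rather than a real target.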 The note with it: HepG2 Attagene cis-factorial M32 reporter, mRNA; actives raise or lower the signal. The gist of the method:
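HepG2 human liver cells transiently transfected with cis-promoter-driven multiple reporter transcription units, dosed 24 h. Reporter mRNA quantified by RT-PCR, FAM-labelled primer extension, HpaI digest and capillary electrophoresis; bidirectional fit versus DMSO baseline.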

Assay [15] can be described thus: ATG_M_06_CIS: Attagene CIS-FACTORIAL HepG2 Assay for M06 Transcription Factor (Internal Marker) (AID 2282950). The conditions noted are these: HepG2 Attagene CIS-FACTORIAL M06 internal marker reporter; actives raise or lower the signal. The gist of the method:
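HepG2 cells transiently transfected with cis-regulated multiple reporter transcription units were exposed to chemical for 24 h; reporter mRNA was quantified by RT-PCR, 6-FAM primer labelling, HpaI digestion and capillary electrophoresis, fitted bidirectionally against DMSO.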

In assay [16] the target is Hypoxia-inducible factor 1-alpha (Homo sapiens) (UniProt Q16665). Kind of assay: ATG_HIF1a_CIS: Attagene CIS-FACTORIAL HepG2 Assay for human Hypoxia Inducible Factor 1 (HIF1A) (AID 2282951). The note with it: HepG2 Attagene cis-factorial HIF1a reporter transcription; actives raise or lower the signal. The gist of the method:
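RT-PCR/capillary electrophoresis fluorescence readout of reporter transcripts from endogenous-TF-driven cis elements in transfected HepG2 cells, 24 h exposure; activity fitted in both directions against DMSO controls.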

Assay [17] concerns the target Hepatocyte nuclear factor 6 (Homo sapiens) (UniProt Q9UBC0). The assay is described as follows: ATG_HNF6_CIS: Attagene CIS-FACTORIAL HepG2 Assay for human Hepatocyte Nuclear Factor 6 (HNF6) (AID 2282952). The conditions noted are these: HepG2 Attagene cis-factorial HNF6 reporter transcription; actives raise or lower the signal. The gist of the method:
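Using cis-element reporters in HepG2 liver cells, the assay tracks endogenous factor-driven transcription 24 h post-dosing. Signal comes from 6-FAM-labelled, HpaI-digested RT-PCR fragments, with gain or loss scored against DMSO.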

Assay [18] has as its target Heat shock factor protein 1 (Homo sapiens) (UniProt Q00613). Kind of assay: ATG_HSE_CIS: Attagene CIS-FACTORIAL HepG2 Assay for human Heat Shock Transcription Factor 1 (HSE) (AID 2282953). The note with it: HepG2 HSE cis-reporter, Attagene RNA transcription; actives raise or lower the signal. The gist of the method:
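HepG2 cells transiently transfected with multiple reporter transcription units under cis-regulatory promoter control, measuring endogenous transcription factor activity. After 24 h chemical exposure, reporter mRNA quantified by RT-PCR, fluorescent labelling, HpaI digestion and capillary electrophoresis; bidirectional fit versus DMSO.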

Assay [19] can be described thus: ATG_M_61_CIS: Attagene CIS-FACTORIAL HepG2 Assay for M61 Transcription Factor (Internal Marker) (AID 2282937). The conditions noted are these: HepG2 Attagene CIS-FACTORIAL M61 internal marker reporter; actives raise or lower the signal. The gist of the method: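 Readout: fluorescent reporter mRNA fragments resolved by capillary electrophoresis after RT-PCR. Transiently transfected human HepG2 cells carried MRTU constructs reporting endogenous TF activity; 24 h chemical exposure; gain or loss of signal fitted relative to DMSO.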

A short description of assay [20]: ATG_MRE_CIS: Attagene CIS-FACTORIAL HepG2 Assay for human Metal Responsive Element (MRE) (AID 2282954). The conditions noted are these: HepG2 MRE cis-reporter transcription, Attagene multiplex; actives raise or lower the signal. In short, it runs like this:
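Cells were transfected with cis-promoter reporter transcription units, then dosed for 24 h. RNA was reverse-transcribed, amplified, fluorescently labelled and resolved by capillary electrophoresis, and activity was fitted in both directions relative to DMSO.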

Chain of Hepatocyte nuclear factor 6 (Homo sapiens) (Q9UBC0 whole entry, looked up, the tested form may be a part): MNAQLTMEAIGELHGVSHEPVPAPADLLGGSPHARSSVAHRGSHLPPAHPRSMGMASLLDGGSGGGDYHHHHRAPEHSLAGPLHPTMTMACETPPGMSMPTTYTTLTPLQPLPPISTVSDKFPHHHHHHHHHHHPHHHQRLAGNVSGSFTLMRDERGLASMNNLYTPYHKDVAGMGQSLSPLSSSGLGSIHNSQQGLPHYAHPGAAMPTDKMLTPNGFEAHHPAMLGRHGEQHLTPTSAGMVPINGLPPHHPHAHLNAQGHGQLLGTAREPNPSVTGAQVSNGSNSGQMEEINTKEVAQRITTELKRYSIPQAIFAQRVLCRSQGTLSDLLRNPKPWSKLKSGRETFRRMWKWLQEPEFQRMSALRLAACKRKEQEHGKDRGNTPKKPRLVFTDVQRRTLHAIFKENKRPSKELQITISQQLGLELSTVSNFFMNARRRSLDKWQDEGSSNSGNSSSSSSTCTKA
Chain of Heat shock factor protein 1 (Homo sapiens) (Q00613 whole entry, looked up): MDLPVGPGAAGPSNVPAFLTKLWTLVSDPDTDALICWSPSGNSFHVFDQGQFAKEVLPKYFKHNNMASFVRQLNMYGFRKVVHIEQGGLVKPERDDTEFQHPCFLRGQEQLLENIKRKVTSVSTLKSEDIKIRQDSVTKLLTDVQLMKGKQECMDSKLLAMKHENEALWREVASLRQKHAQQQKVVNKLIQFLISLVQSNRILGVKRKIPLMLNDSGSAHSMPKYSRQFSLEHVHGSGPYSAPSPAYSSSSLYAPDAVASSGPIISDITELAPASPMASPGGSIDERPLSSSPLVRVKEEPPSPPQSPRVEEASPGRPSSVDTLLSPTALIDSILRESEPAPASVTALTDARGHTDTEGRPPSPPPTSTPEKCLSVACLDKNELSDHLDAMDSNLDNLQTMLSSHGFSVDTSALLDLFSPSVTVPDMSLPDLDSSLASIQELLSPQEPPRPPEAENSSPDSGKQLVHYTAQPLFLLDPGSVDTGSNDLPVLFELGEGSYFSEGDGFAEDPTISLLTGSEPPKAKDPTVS
Chain of Transcription factor E2F1 (Homo sapiens) (Q01094 whole entry, looked up): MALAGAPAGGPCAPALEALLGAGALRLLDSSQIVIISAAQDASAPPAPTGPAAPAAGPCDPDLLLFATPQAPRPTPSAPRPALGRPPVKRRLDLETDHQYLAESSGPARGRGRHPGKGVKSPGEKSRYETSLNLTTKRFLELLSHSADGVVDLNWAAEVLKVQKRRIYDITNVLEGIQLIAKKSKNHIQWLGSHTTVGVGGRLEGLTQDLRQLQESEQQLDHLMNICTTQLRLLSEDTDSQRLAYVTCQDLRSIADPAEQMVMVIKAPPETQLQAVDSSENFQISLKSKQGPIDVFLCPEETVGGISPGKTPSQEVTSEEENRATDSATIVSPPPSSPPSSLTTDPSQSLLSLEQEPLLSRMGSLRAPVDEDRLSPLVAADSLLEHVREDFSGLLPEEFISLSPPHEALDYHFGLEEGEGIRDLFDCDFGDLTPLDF
Chain of Hepatocyte nuclear factor 3-beta (Homo sapiens) (Q9Y261 whole entry, looked up): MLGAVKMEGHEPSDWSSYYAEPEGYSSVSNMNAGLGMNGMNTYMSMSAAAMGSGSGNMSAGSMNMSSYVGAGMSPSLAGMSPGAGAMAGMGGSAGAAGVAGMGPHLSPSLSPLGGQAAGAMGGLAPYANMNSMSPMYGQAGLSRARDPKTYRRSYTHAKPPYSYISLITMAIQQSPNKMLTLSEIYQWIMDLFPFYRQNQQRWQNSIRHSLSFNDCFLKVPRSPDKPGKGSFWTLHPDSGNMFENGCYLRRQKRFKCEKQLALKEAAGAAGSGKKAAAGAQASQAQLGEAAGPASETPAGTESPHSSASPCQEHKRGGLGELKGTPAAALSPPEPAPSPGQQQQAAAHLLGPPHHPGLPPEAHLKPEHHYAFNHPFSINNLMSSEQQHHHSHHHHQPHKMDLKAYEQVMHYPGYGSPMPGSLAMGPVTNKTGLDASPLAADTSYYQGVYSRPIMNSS
Chain of Hypoxia-inducible factor 1-alpha (Homo sapiens) (Q16665 whole entry, looked up): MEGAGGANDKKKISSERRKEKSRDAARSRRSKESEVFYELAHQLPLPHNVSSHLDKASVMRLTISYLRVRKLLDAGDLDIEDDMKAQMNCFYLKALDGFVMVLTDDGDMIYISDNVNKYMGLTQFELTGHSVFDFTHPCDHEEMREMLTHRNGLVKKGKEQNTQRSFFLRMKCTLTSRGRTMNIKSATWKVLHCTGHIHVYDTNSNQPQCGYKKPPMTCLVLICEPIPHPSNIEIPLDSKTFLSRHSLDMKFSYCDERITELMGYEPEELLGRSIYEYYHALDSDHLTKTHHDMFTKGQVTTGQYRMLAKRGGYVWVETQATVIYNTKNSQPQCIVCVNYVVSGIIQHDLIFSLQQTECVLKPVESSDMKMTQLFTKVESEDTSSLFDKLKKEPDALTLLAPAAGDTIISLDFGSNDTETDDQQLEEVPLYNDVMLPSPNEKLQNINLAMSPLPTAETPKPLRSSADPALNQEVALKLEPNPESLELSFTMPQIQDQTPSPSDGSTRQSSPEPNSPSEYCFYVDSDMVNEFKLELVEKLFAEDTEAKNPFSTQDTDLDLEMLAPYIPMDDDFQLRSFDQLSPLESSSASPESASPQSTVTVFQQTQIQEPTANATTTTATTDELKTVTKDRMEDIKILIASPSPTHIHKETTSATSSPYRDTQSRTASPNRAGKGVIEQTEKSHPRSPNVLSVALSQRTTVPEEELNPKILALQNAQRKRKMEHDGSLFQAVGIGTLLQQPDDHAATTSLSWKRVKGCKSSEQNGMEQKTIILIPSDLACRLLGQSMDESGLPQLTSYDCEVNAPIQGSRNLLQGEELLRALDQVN
Chain of Bile acid receptor (Homo sapiens) (Q96RI1 whole entry, looked up): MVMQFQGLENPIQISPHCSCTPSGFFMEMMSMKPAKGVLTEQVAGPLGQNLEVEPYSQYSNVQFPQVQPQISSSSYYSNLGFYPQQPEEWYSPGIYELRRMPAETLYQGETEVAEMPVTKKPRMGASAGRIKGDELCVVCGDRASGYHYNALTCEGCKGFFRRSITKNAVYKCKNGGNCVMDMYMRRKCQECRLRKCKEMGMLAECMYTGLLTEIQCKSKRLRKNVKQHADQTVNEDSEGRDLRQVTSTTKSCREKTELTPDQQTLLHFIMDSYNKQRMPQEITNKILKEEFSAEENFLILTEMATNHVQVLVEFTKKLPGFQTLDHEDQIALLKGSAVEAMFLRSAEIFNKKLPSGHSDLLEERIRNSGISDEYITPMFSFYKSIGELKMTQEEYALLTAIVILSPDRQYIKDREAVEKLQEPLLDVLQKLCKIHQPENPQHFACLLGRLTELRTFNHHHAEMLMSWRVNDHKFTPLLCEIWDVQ

Take `CC(C)C1(C)N=C(c2ncccc2C(=O)O)NC1=O` (stereo not given): the call in [1], in assay [2], in assay [3], in assay [4], in assay [5] and in assay [6] was inactive. Besides, the compound was called inactive in [7], in assay [8], in assay [9], in assay [10], in assay [11] and in [12]. The compound was called inactive in assay [13], in [14], in assay [15], in [16], in assay [17] and in [18].

One may read the AC50 as the midpoint of the concentration-response curve, whichever way the signal moves. Turning to `CC(C)(C)C(=O)C(Oc1ccc(Cl)cc1)n1cncn1` (stereo not given), the compound was called inactive in assay [1], in assay [2], in assay [19], in assay [3], in [4] and in assay [6]. For the same compound, the compound was classed as inactive in assay [7], in assay [8], in [9], in assay [10], in [13] and in assay [14]. In addition, the compound was called inactive in assay [15], in assay [16], in assay [17], in assay [18] and in assay [20]. Besides, in assay [5], the AC50 is 20 µM (active).

As for `CNC(=O)N(C)c1nnc(C(C)(C)C)s1`, the outcome in assay [1], in assay [2], in assay [19], in [3], in [4] and in [5] was inactive. Also, the call in assay [6], in assay [7], in assay [8], in assay [9], in [10] and in assay [13] was inactive. Besides, the call in [14], in assay [15], in [17], in assay [18] and in assay [20] was inactive.

Take `Cc1nc(N(C)C)nc(OC(=O)N(C)C)c1C`: the compound was classed as inactive in [1], in [2], in assay [19], in assay [3], in assay [4] and in [5]. The compound was classed as inactive in assay [6], in assay [7], in assay [8], in assay [9], in [10] and in assay [11]. In addition, the result in assay [12], in assay [13], in assay [14], in [15], in [16] and in assay [17] was inactive.

In the case of `O=C(O)c1c(Cl)ccc2cc(Cl)cnc12`, the compound was classed as inactive in assay [1], in assay [2], in assay [19], in assay [3], in assay [4] and in assay [5]. Further, the outcome in [6], in [7], in assay [8], in assay [9], in [10] and in assay [11] was inactive. The call in assay [13], in assay [14], in assay [15], in assay [16] and in assay [17] was inactive.

Consider `CC(C)N1C(=O)N(c2ccccc2)CSC1=NC(C)(C)C`, for which the outcome in assay [1], in [2], in assay [19], in assay [3], in [4] and in [5] was inactive. For the same compound, the call in [6], in [7], in assay [8], in assay [9], in [10] and in assay [13] was inactive. Also, the compound was called inactive in [14], in [15], in [16] and in assay [17].

Consider `COCC(=O)N(c1c(C)cccc1C)C(C)C(=O)OC` (stereo not given), for which the call in assay [1], in assay [2], in assay [3], in assay [4], in assay [5] and in assay [6] was inactive. In addition, the outcome in [7], in [8], in assay [9], in assay [10], in assay [11] and in assay [13] was inactive. Besides, the result in [14], in assay [15], in assay [16] and in assay [17] was inactive.

The record behind these values is PubChem BioAssay (EPA / NIEHS).
